# Most compounds without a hit are left out; they make up all but 21% or so of the library.
# Pf growth 48h: P. falciparum growth inhibition at 48 hours (one generation); 310,000 compounds, 5.9% hits; Potency, µM (top dose mostly 28.7 µM), hits mostly inhibitors; P. falciparum luciferase growth in erythrocytes, 48 h
#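 Luciferase-expressing parasites in RBCs, 2% Hct / 0.1% parasitemia final; RPMI 1640 + 0.5% Albumax; 37 C, 5% CO2, one generation; luminescence read-out, lower signal = inhibition.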
# Pf growth 96h: inhibits malaria parasite growth, 96 h; P. falciparum luciferase reporter growth, 96 h; 320,000 compounds, 6.9% hits; Potency, µM (series often up to 28.7 µM), actives largely listed as inhibitors
#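 Compounds incubated with erythrocytes infected by luciferase-expressing P. falciparum (2% hematocrit, 0.05% parasitemia final) for 96 hours, 37 C in 5% CO2. Growth inhibition scored as decreased luciferase luminescence.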
# HCMV inh: blocks human cytomegalovirus replication; HFF cells, HCMV-luciferase reporter, 72 h; hits give low values; activity change, negative = inhibition, % at 57.5 µM; 410,000 compounds, 4.5% hits; in the data active = activity change below about -60%; inconclusive = no clear call, values can overlap the other calls; inactive = above about -39%
#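 Steps: HFFs plated, 16 h 37C; compounds added; HCMV-luciferase added to MOI 1 PFU/cell; 72 h 37C; OneGlo reagent, 5 min room temperature; luminescence read, normalized to controls.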
# Shiga inhibitor: Shiga toxin inhibition; AID 2315; Vero cells, Shiga toxin protein synthesis inhibition reporter; inhibition, % at 38.7 µM; 290,000 compounds, 9.2% hits; in the data active = inhibition mostly above about 28%, no sharp cut-off; inactive = mostly below about 43%
# HCV inh: HCV inhibition. Huh7.5.1 HCVcc-Cre infection, luciferase reporter, 44 h. Potency, µM (doses to about 41.8 µM), most hits filed as inhibitors. 340,000 compounds, 3.4% hits
#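 Infectious HCVcc-Cre (~0.5 moi) was added to cells just after compound, with cells seeded 4 h earlier at 1,000 per well. Luciferase activity after 44 h culture reported infection; substrate was incubated 15 min at room temperature before reading.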
# Cycloheximide cs: counter-screen hit for Shiga toxin inhibitors, cycloheximide; AID 2314; 300,000 compounds, 12% hits; cell reporter, cycloheximide protein synthesis inhibition counterscreen; max response, %; in the data active = max response mostly above about 13%, no sharp cut-off; inactive = mostly below about 14%; also: read at 38.3 µM for the half of the compounds with a filed dose
# A number is an active result; . = inactive; ? = inconclusive; / = not tested or not shown; [ ] = dose if it differs, or a comment. Unless noted, calls follow the shape of the dose curve; as a rule, active = well fitted inhibition curve with a large enough effect; inconclusive = small, poorly fitted or top-dose-only effect, or another doubt; inactive = no such curve, though single readings can be large or run the other way.
SMILES,Pf growth 48h,Pf growth 96h,HCMV inh,Shiga inhibitor,HCV inh,Cycloheximide cs
COc1cccc(-c2nnc3sc(-c4ccco4)nn23)c1,.,?,.,.,.,39
O=C(NCCCNC(=O)c1ccccc1)c1ccccc1,/,/,.,/,.,/
CCOC(=O)N1CCN(C(=O)CCn2nc(-c3ccccc3)ccc2=O)CC1,.,.,.,.,.,.
COc1ccc(CNCCCSc2nnnn2C)c(OC)c1,/,/,.,/,/,/
Cc1cccc(OCC(=O)NCc2ccc3c(c2)CCN3C(=O)c2ccc(Cl)cc2)c1,/,/,.,/,/,/
C#CCOCCOCCOCCNc1nc(N2CCN(C(=O)[C@H](Cc3ccc(O)cc3)n3cc([C@@H](N)C(C)CC)nn3)CC2)nc(N2CCN(C(=O)[C@H](Cc3cc4ccccc4[nH]3)n3cc([C@@H](N)Cc4ccc(O)cc4)nn3)CC2)n1 (stereo partly specified),10.4µM,?,/,.,/,.
O=C(Nc1ccc(Oc2ccccc2)nc1)C1CCN(Cc2ccco2)CC1,.,.,.,.,?,.
N/C(=N\NS(=O)(=O)c1ccccc1Cl)c1ccccn1,/,/,.,/,.,/
CCOc1ccccc1C(=O)Nc1ccc(NC(=O)c2ccccc2)cc1,.,.,.,/,.,.
CCOc1ccc(NC(=O)Cn2nnc(C(=O)OC)c2C(=O)OC)cc1,/,/,.,/,/,/
CCCCNC(=S)N=Nc1c(O)n(Cc2ccccc2)c2ccccc12,13.1µM,10.4µM,.,.,?,.
CC1(c2ccc(OC(F)F)cc2)NC(=O)N(CC(=O)c2ccc3c(c2)OCO3)C1=O (stereo unspecified),.,.,.,/,?,/
COc1cc(CNC(C)(C)CO)cc(Br)c1OCc1ccc(Cl)cc1,13µM,?,?,.,5µM,.
CCCN(C(=O)COc1cc(=O)n(CC)c2ccccc12)c1ccc(C(C)C)cc1,/,/,-102,/,/,/
CN(C)CCCN1c2ccccc2CCc2ccc(Cl)cc21,13µM,?,-67,.,?,.
CCc1c(C)sc(NC(=O)c2ccoc2C)c1C(N)=O,.,?,?,.,.,21.5
N/C(=N\OC(=O)C1CCCCC1)c1cccc([N+](=O)[O-])c1,.,.,/,106,.,66
Cc1ccc(Cl)cc1N1CCN(C(=O)c2cn(C)c3ccc(S(=O)(=O)N4CCC(C)CC4)cc3c2=O)CC1,/,/,.,/,/,/
Cc1cc(C)n(-c2ccccc2[N+](=O)[O-])n1,.,.,.,.,.,.
O=C(CN1C(=O)S/C(=C\c2ccc(Cl)cc2)C1=O)NCCCn1ccnc1,.,?,.,.,.,16.6
COCCN1C(=O)C(=O)/C(=C(/O)c2ccc(OC(C)C)cc2)C1c1cccnc1 (stereo unspecified),.,15µM,.,.,.,.
N#C/C(=C\N1CCN(Cc2ccc3c(c2)OCO3)CC1)c1nc2ccccc2s1,.,?,.,.,14µM,.
Cc1cc(C)n2c(Nc3ccc4c(c3)OCCO4)c(-c3ccc(Cl)cc3)nc2n1,/,/,.,/,/,/
C/C(=N\Nc1ccc(Cl)cc1)c1ccccn1,/,.,.,74,/,23
O=C(Oc1cccc(NC(=O)c2ccccc2Cl)c1)c1ccc([N+](=O)[O-])cc1,.,?,.,.,?,.
SMILES,Pf growth 48h,Pf growth 96h,HCMV inh,Shiga inhibitor,HCV inh,Cycloheximide cs
COc1ccc2c(c1)c(=O)c(S(=O)(=O)c1ccc(Cl)cc1)cn2C,/,/,.,/,/,/
CS(=O)(=O)N(CC(=O)NCCSCc1c(F)cccc1Cl)c1ccc2c(c1)OCO2,11.7µM,.,.,.,?,.
Cc1ccc(O)c2ncccc12,.,?,/,/,/,/
CCc1n[nH]c(=O)n1Cn1c(CC)n[nH]c1=O,/,10.4µM,.,.,.,.
COc1ccccc1OCC(=O)NC1CCCCCC1,.,?,.,41.7,?,21.8
CCC(C)NS(=O)(=O)c1ccc(OCC(=O)NCc2ccc(OC)cc2)cc1 (stereo unspecified),?,.[5.75 µM],.,.,.,.
Cc1ccc(-c2nnn(CC(=O)N(Cc3cccs3)C(C(=O)NC(C)(C)C)c3ccco3)n2)o1 (stereo unspecified),.,/,.,.,?,.
CN1CCc2nc3sc(C(=O)Nc4ccccc4C(F)(F)F)c(N)c3cc2C1,/,/,.,/,/,/

# Source: PubChem (National Center for Advancing Translational Sciences (NCATS))
